This excerpt belongs to a sample that is enriched for hits.
Dicer inh: inhibitors of Dicer pre-microRNA processing, primary screen, biochemical, cat-ELCCA, chemiluminescence; Endoribonuclease Dicer (Homo sapiens), Q9UPY3; cat-ELCCA pre-miR-21 Dicer processing; active compounds read high; z-score at 25 µM; 6% of 47,000 active; AID 1347074, 2019; in the data active = z-score above about 3, passing the limit was not always enough;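 note: plate controls were vehicle for no effect and no enzyme for full effect; higher signal means more uncleaved substrate so more Dicer inhibition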
Starred values were filed as active, the others as inactive.

SMILES | Dicer inh
CCNc1nc2c(Cl)cc(Cl)cc2s1 | -0.3
COC(=O)c1sc2c(c1NC(=O)c1ccccc1)CSc1ccc(Cl)cc1-2 | -0.96
c1ccc(C2Oc3ccccc3C3CC(c4cccs4)=NN32)nc1 (stereo unspecified) | 1.5
O=C(NCCCN1CCN(Cc2c(F)cccc2Cl)CC1)c1cn2cc(C(F)(F)F)cc(Cl)c2n1 | -0.04
O=C1CC(c2nc3ccccc3[nH]2)CN1c1ccccc1 (stereo unspecified) | 1.7
CCOC(=O)c1oc2cc(O)c(CC)cc2c(=O)c1-c1ccc2c(c1)OCCO2 | 4.5*
COc1ccc(-c2cn3ccccc3n2)cc1Br | 1.1
CCOc1ccc(S(=O)(=O)N2c3ccc(C)cc3C(C)=CC2(C)C)cc1 | 3.5*
Cc1[nH]c(-c2ccccn2)nc(=S)c1Cl | -1.4
Cc1cccc(N2C(=O)C3CN=NC3(C)C2=O)c1 (stereo unspecified) | 1.8
O=[N+]([O-])/C=C/c1c2ccccc2cc2ccccc12 | 2.8
CN1C(=O)C(O)(CC(=O)c2ccc3c(c2)CCCC3)c2ccccc21 (stereo unspecified) | 3.3*
Cc1ccc(S(=O)(=O)NCc2cccnc2)c(C)c1 | 1.2
COc1cc(C(=O)O)c(N)c(OC)c1OC | -0.22
CN(C)c1ncnc2c1C(c1ccc(Br)cc1)c1c(ncnc1N(C)C)O2 | 5*
CC(C)(C)c1cc(C(=O)Oc2cncc(Cl)c2)cc(C(=O)Oc2cncc(Cl)c2)c1 | 36*
CC1CCc2c(sc3nnn(CC(=O)N4CCCC4)c(=O)c23)C1 (stereo unspecified) | -0.75
CCOC(=O)c1sc(SC)c2c1CCC=C2 | -1.4
Cc1ccc(S(=O)(=O)NNC(=O)CSc2ncnc3scc(C)c23)cc1 | -1.5
Cc1nn(-c2ccccc2)c2c1C1(C)CC(C)(O2)c2c(C)nn(-c3ccccc3)c2O1 | -8.8
CSc1nc2c(Cl)cccc2c2c1c(=O)n(Cc1ccc(Cl)cc1)n2C | 0.65
O=C(Oc1cc2sc(=O)oc2c2ccccc12)c1ccccc1I | -6
CSc1ccc(C2C3=C(CCCC3=O)Nc3[nH]n(-c4ccccc4)c(=O)c32)cc1 (stereo unspecified) | -0.89
Nc1nc(SCc2cccc(C(F)(F)F)c2)ncc1C(=O)O | 0.43
Cc1ccc(-c2noc(CSc3nc(N)cc(=O)[nH]3)n2)cc1 | 1.2
SMILES | Dicer inh
C=CC[n+]1sc2cc(Cl)ccc2c1C | -0.76
Fc1ccccc1CN1CCN(CCCc2ccccc2)CC1 | 2.5
Cc1nc2c(Br)cc(Br)cc2c(=O)o1 | -0.68
O=C(NCC1NCCc2ccccc21)C1CCCCC1 (stereo unspecified) | 1.5
Cn1nc(CC(=O)O)c2ccccc2c1=O | 2.2
O=C(Nc1ccc(OC(F)(F)F)cc1)Nc1nc(-c2ccc(F)c(F)c2)cs1 | 1.6
O=C(Nc1ccc(Br)cc1)c1cc2n(n1)C(C(F)(F)F)CC(c1cccs1)N2 (stereo unspecified) | 0.96
CCSc1nnc(-c2ccc(C)c(S(=O)(=O)NCc3cccnc3)c2)c2ccccc12 | 1.9
Cc1cccc2nc(-c3ccc([N+](=O)[O-])cc3)cn12 | -1.1
CCOC(=O)CSc1cc(-n2cccc2)c(Cl)cc1[N+](=O)[O-] | -7.5
C#CC(CN1CCCCC1)N1CCCCC1 (stereo unspecified) | 0.16
Cc1ccc2nc(C)cc(N3CCOCC3)c2c1 | 4.4*
O=C(c1cccnc1)N(c1ccc2oc(=O)sc2c1)S(=O)(=O)c1ccc(Br)cc1 | 11*
COC(=O)c1csc2c(C(F)(F)F)cc(N3CCN(C(=O)c4cccs4)CC3)nc12 | 0.81
Cc1ccc(C2/C(=C(\O)c3ccc(Cl)cc3)C(=O)C(=O)N2c2cccnc2)cc1 (stereo unspecified) | -0.14
COC(=O)C1OC=C(C)C2CN3CCC4c5ccccc5NC4CC3CC21 (stereo unspecified) | -0.77
S=c1[nH]nc(CSc2nc(-c3ccccc3)cn2-c2ccccc2)n1-c1ccccc1 | 0.02
CCc1nnc(NC(=O)c2ccccc2O)s1 | 4.2*
CC(=O)OCC(COC(C)=O)NC(=O)OCC1c2ccccc2-c2ccccc21 | -0.98
Cc1ccc(C(=O)Oc2ccc3oc(=O)sc3c2)cc1 | 5.1*
Cc1ccc2oc(=O)n(CCCOc3ccc(Br)cc3)c2c1 | 3.2*
Cn1c(=O)c2c(nc(N3CCCCC3)n2Cc2ccc(Cl)cc2)n(C)c1=O | 0.07
O=C(CSc1ncn[nH]1)N1CCc2ccccc21 | 0.69
Cc1ccc(C2Nn3c(C)nnc3SC2C(=O)Nc2ccc(C)c(C)c2)cc1 (stereo unspecified) | -3.2
CCOC(=O)c1c(N/N=C/c2ccc(O)cc2)n[nH]c1C | 0.23
SMILES | Dicer inh
OC1(c2ccc(F)cc2)Cc2ccccc2C2=NCCN21 (stereo unspecified) | 5.6*
Cc1ccc2c(C)c(C(=O)N(Cc3ccc(N(C)C)cc3)C3CCS(=O)(=O)C3)oc2c1 (stereo unspecified) | 5.1*
Cc1nn2c3ccccc3n(CCN3CCCCC3)c2nc1=O | 3.1*
COC(CNC(=S)Nc1cccc(Cl)c1Cl)OC | -1.2
Cc1nnc(N2C(=O)c3oc4ccccc4c(=O)c3C2c2ccc(Br)cc2)s1 (stereo unspecified) | 0.37
CCc1c(C)nc2ccc(Br)cc2c1SCCC(=O)O | 3.2*
COCCCNC(=S)NNC(=O)c1cc(OC)c(OC)c(OC)c1[N+](=O)[O-] | -0.08
Cc1nc2ccccc2n1CCN1CCOCC1 | -0.46
Cc1cc(C)nc(N2N=C(CSc3nnnn3-c3ccccc3)CC2=O)n1 | -1.5
CCn1c(=O)c2c(nc3n2CC(C)CN3c2ccc(Br)cc2)n(C)c1=O (stereo unspecified) | 0.55
O=C1/C(=C/c2ccco2)COC/C1=C\c1ccco1 | 1.4
COc1ccc(N2C(=O)CC(N3CCCCC3)C2=O)cc1 (stereo unspecified) | 0.16
Cc1ccc(Cc2nc3ccccc3[nH]2)cc1 | -0.64
Cc1ccc(C(Nc2ccccn2)c2ccc3ccc(C)nc3c2O)cc1 (stereo unspecified) | -0.45
O=C1NC(c2ccc(OCc3ccccc3)cc2)Nc2sc3c(c21)CCCC3 (stereo unspecified) | 3.6*
CCNc1nc2[nH]c(=O)cc(O)c2s1 | -2.9
Cc1cc(C)c2oc(-c3ccc(N)cc3)nc2c1 | -0.73
COc1cccc(-c2cnc(Nc3ccc(F)cc3)s2)c1 | -2.8
COc1ccc(C2C3=C(CC(C)(C)CC3=O)Nc3ncnn32)cc1 (stereo unspecified) | 1.4
O=C1c2oc3ccc(F)cc3c(=O)c2C(c2ccc(O)cc2)N1Cc1ccccc1Cl (stereo unspecified) | 0.49
Cc1ccc2c(c1C)NC(=O)CC(c1ccccc1O)=N2 | 1.6
O=C(CN1CCOCC1)N1c2ccccc2CCc2ccccc21 | 2.6
CCc1c(O)nc(SCCN(CC)CC)n(-c2ccccc2)c1=O | 0.82
CCCCN1C(=O)C2(/C(=C(/O)c3ccc4c(c3)CC(C)O4)C(=O)C(=O)N2CCOC)c2ccccc21 (stereo unspecified) | 4.9*
CC(=O)N[C@@H](Cc1ccc(Br)cc1)C(=O)O | 3.2
SMILES | Dicer inh
CCCCOC(=O)Oc1ccc2c(=O)c(Oc3ccc(C)cc3)coc2c1 | 3.5*
O=C(O)c1coc2c1/C(=N/Nc1c(Cl)cc(Cl)cc1Cl)CCC2 | 3.8*
N#CCC(=O)NNC(=S)Nc1ccc(Cl)c(Cl)c1 | -0.46
CCOC(=O)C(=CNc1ccc2c(c1)CCN2C(C)=O)C(=O)OCC | 1.5
Cc1nc(N2CCN(c3ccccn3)CC2)nc2c1C(=O)CC(c1ccc(Cl)cc1)C2 (stereo unspecified) | -0.26
NNC(=O)c1ccc(C(F)(F)F)cc1 | 2.3
Brc1cccc(CN2CCN(Cc3ccncc3)CC2)c1 | 2.8
CSc1sc(-c2nc(C)cs2)c(C)c1-c1ccnc(SCC(=O)Nc2ccc(Cl)cc2)n1 | -0.25
Cc1onc(-c2c(Cl)cccc2Cl)c1NC(=O)NN(C)C(=S)SCc1c(F)cccc1Cl | 0.26
CS(=O)(=O)c1sc(Cl)c(-c2ccc(Cl)cc2)c1C#N | -8
CCOC(=O)c1c(NC(=O)CC)sc2c1CCC(Sc1ccccc1)C2=O (stereo unspecified) | 6.1
Cc1cc(C)c(S(=O)(=O)Nc2cccc(-c3cn4ccccc4n3)c2)c(C)c1 | 3.7*
Cc1ccc(NC(=S)N(C)/N=C/c2ccccn2)cc1Cl | 2
Cn1c(SCc2ccc([N+](=O)[O-])cc2)nc2sc3c(c2c1=O)CCCC3 | 0.16
CCOc1ccc(OCC)c2sc(C)nc12 | 3.2*
CC(C)c1nnc(NC(=O)C2c3ccccc3Oc3ccccc32)s1 | 0.88
